High-throughput results from PubChem BioAssay.
HPGD block = HPGD (human) dehydrogenase inhibition. P15428. purified HPGD, NADH fluorescence kinetic, PGE2 substrate. Potency, µM, most hits filed as inhibitors. 4.3% of 150,000 active. AID 894
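20 nM HPGD preincubated 15 min at room temperature with compound in 50 mM Tris-HCl pH 8, 0.01% Tween 20. Started with 1 mM NAD+ and 30 uM prostaglandin E2; NADH fluorescence (360/450 nm) read 5 times over 30-s intervals, last minus first.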
PNC inhibitor = blocks assembly of the perinucleolar compartment; PC3M PTB-GFP, PNC prevalence imaging, 16 h; hits give low values; 3.1% of 140,000 active; activity change (PNC), negative = inhibition, % at 10 µM;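 active = readout at or below -70, meaning at least 70% loss of cells showing the perinucleolar compartment, a nuclear body marking cancer cells; inconclusive = readout between -30 and a set limit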
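PC3M cells stably expressing PTB-GFP, 750–1000 cells/well, treated 16 h at 37 °C with compound (23 nl of library stock), in duplicate. After paraformaldehyde fixation and Hoechst stain, imaged at 20x; PNC prevalence scored by image analysis.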
12-hLO inh = 12-hLO (ALOX12) enzyme inhibition; Potency, µM (top dose mostly 57.1 µM), actives largely listed as inhibitors; AID 1452; purified 12-hLO, xylenol orange hydroperoxide absorbance; 0.12% of 150,000 active; P18054; active = well fitted inhibition curve with a large enough effect; inconclusive = small, poorly fitted or top-dose-only effect; also: nearly all actives have a fitted effect of over 55% in size
Target sequence (P18054 whole entry, looked up): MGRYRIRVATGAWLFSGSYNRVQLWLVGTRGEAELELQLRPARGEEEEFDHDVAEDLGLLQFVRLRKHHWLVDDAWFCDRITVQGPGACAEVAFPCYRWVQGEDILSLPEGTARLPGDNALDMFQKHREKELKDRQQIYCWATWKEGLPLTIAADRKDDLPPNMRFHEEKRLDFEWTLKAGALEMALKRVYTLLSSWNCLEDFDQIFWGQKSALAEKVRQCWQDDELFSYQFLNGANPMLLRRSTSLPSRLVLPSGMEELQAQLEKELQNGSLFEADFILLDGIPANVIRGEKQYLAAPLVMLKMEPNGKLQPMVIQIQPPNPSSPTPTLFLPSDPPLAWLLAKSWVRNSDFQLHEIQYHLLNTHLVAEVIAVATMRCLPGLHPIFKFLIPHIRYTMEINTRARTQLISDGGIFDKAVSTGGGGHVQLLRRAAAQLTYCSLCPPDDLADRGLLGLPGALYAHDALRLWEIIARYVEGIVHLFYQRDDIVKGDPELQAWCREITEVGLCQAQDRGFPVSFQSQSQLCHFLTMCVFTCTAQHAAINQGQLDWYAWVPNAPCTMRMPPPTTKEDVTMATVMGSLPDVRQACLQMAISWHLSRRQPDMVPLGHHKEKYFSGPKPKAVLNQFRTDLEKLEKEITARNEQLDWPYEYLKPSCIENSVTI
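Hydroperoxide formation by human 12-lipoxygenase from 40 uM arachidonic acid was followed colorimetrically via ferric-xylenol orange complex, using the 573/405 nm absorbance ratio. Enzyme concentration was 150 nM, with 30 min reaction at room temperature.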
LMNA splice mod = modulators of lamin A splicing. HeLa LMNA splicing GFP/RFP minigene ratio, 48 h. 0.01% of 200,000 active. Potency, µM (highest dose often 46.1 µM), most hits filed as inhibitors. AID 1487; active = well fitted inhibition curve with a large enough effect in the signal ratio, with a control signal flat, not every such curve was filed as active; inconclusive = small, poorly fitted or top-dose-only effect, or effect the other way, or a change in a side signal; the % refers to the signal ratio
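S3 HeLa stable clones carrying a lamin A-EGFP splicing minigene plus DsRed2 were seeded at 600 cells/well in Opti-MEM with 2% FBS, pin-dosed and incubated 48 h at 37°C. Acumen cytometry (488 nm) gave the GFP/RFP total-intensity ratio.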
ALDH1A1 inh = inhibitors of human aldehyde dehydrogenase 1A1 | P00352 | Purified ALDH1A1, NADH fluorescence, propionaldehyde substrate | Potency, µM (doses to about 75.3 µM), actives largely listed as inhibitors | 7.3% of 220,000 active | AID 1030
A number is an active result; [ ] = remark or other dose. This is a sample that favours compounds with a hit; in the whole collection about 10% have one here. Unless noted, calls follow the shape of the dose curve; as a rule, active = well fitted inhibition curve with a large enough effect (not every such curve was filed as active); inconclusive = small, poorly fitted or top-dose-only effect, or another doubt; inactive = no such curve, though single readings can be large or run the other way.

Screening CCN(CC)CCNC(=O)c1cc(Br)c(N)cc1OC returned HPGD block inactive, 12-hLO inh inactive, LMNA splice mod inconclusive and ALDH1A1 inh inactive.
For COC(=O)C1(CC(C)C)C=C2C(=C(C)C(=O)C2C)CN1 (stereo not drawn) the results were HPGD block inactive, 12-hLO inh inactive and ALDH1A1 inh inconclusive.
`COc1ccc(-n2c(Cc3cccn3C)nnc2SCC(=O)NC2CCCCC2)cc1` gave HPGD block inactive, PNC inhibitor inactive, 12-hLO inh inactive, LMNA splice mod inactive and ALDH1A1 inh inactive.
`CC(=O)c1cccc(Nc2ncnc3c2cnn3C)c1` gave LMNA splice mod inactive.
Screening Cc1cc(C(=O)COC(=O)C(C)NC(N)=O)c(C)n1Cc1ccco1 (stereo not drawn) returned LMNA splice mod inactive and ALDH1A1 inh inactive.
Screening COc1ccc(/C=C(\C#N)C(=O)OCC(=O)NCc2ccccc2)cc1 returned HPGD block inconclusive, PNC inhibitor inactive, 12-hLO inh inactive, LMNA splice mod inactive and ALDH1A1 inh inconclusive.
COc1cccc(NC(=O)Cn2c(CCC(=O)O)ccc2-c2ccc(Cl)cc2)c1 was read as LMNA splice mod inconclusive and ALDH1A1 inh 25µM.
Screening CCN(CC)S(=O)(=O)c1ccc(F)cc1 returned HPGD block inactive, PNC inhibitor inactive, 12-hLO inh inactive, LMNA splice mod inactive and ALDH1A1 inh inactive.
COc1cc(NCCC(=O)c2cccs2)c(OC)cc1Cl was read as LMNA splice mod inconclusive and ALDH1A1 inh 1.4µM.
`COc1ccc(CNC(=S)NCc2ccc(OC)cc2)cc1` gave LMNA splice mod inactive[1.84 µM] and ALDH1A1 inh 20µM.
`CCCc1nc2c(sc3nc4c(cc32)COC(C)(C)C4)c(=O)n1Cc1ccco1` gave HPGD block inconclusive, PNC inhibitor inconclusive, 12-hLO inh inactive, LMNA splice mod inactive and ALDH1A1 inh 0.89µM.
O=C(O)CNC(=O)/C=C/c1c(Cl)cccc1Cl was read as LMNA splice mod inactive and ALDH1A1 inh inactive.
`S=c1[nH]nc(-c2ccccc2)n1/N=C/c1ccc(-c2ccccc2Cl)o1` gave HPGD block 3.2µM, PNC inhibitor -100, 12-hLO inh inactive, LMNA splice mod inconclusive and ALDH1A1 inh inactive.
`Cc1ccc(S(=O)(=O)N2CCN(c3nc(C)nc4sc5c(c34)CCC(C)C5)CC2)cc1` (stereo not drawn) gave HPGD block inactive, PNC inhibitor inactive, 12-hLO inh inactive, LMNA splice mod inactive[0.0737 µM] and ALDH1A1 inh inactive.
Screening Cc1ccc(C2CC(c3cccc(Br)c3)Nc3nnnn32)cc1 (stereo not drawn) returned HPGD block inactive, PNC inhibitor inconclusive, 12-hLO inh inactive, LMNA splice mod inactive and ALDH1A1 inh 18µM.
Screening COC(=O)c1cc(C(=O)OC)cc(N2C(=O)CC(NNC(=O)c3ccccc3Cl)C2=O)c1 (stereo not drawn) returned HPGD block inactive, PNC inhibitor -99.4, 12-hLO inh inactive, LMNA splice mod inactive and ALDH1A1 inh inconclusive.
Screening Cc1cc(NC(=O)CSc2nnc(C3COc4ccccc4O3)n2C)no1 (stereo not drawn) returned ALDH1A1 inh inactive.
Screening COc1ccc(N2C(=O)CC(N3CCCC4CCCCC43)C2=O)cc1 (stereo not drawn) returned HPGD block inactive, PNC inhibitor inactive, 12-hLO inh inactive, LMNA splice mod inactive and ALDH1A1 inh 8.9µM.
For CCc1ccc(-n2nc(C)c3c(C)cc(=O)n(CC(=O)N4CCCc5ccccc54)c32)cc1 the results were LMNA splice mod inactive.
For Clc1ccc(-n2ncc3c(NCc4cccs4)ncnc32)cc1 the results were HPGD block inactive, PNC inhibitor inconclusive, 12-hLO inh inactive, LMNA splice mod inconclusive and ALDH1A1 inh 1.58µM.
COC(=O)c1scc(-c2ccc(C)cc2)c1S(=O)(=O)N1CCN(c2ccc(C)cc2C)CC1 was read as LMNA splice mod inactive.
Screening CC(Oc1ccccc1F)C(=O)Nc1ccc2ccccc2c1 (stereo not drawn) returned HPGD block inactive, PNC inhibitor -87, 12-hLO inh inactive, LMNA splice mod inconclusive and ALDH1A1 inh inactive.
For CN(C)CCN(C(=O)c1ccccc1Cl)c1nc2c(Cl)cccc2s1 the results were HPGD block inactive, PNC inhibitor inactive, 12-hLO inh inactive, LMNA splice mod inactive and ALDH1A1 inh 32µM.
For C[N+](C)(CC#Cc1ccccc1)CC(=O)c1ccc(Cl)cc1 the results were HPGD block inactive, PNC inhibitor -90, 12-hLO inh inactive, LMNA splice mod inactive and ALDH1A1 inh inactive.
For COc1cccc(-c2nc(N3CCN(C)CC3)c3ccccc3n2)c1 the results were LMNA splice mod inactive and ALDH1A1 inh inactive.
Screening CC(C)Cn1c(SCC(=O)N2CCN(C(=O)c3ccco3)CC2)nc2ccccc2c1=O returned LMNA splice mod inactive and ALDH1A1 inh 32µM.
`COc1ccc(-n2ncc(C(=O)N3CCN(c4ccccn4)CC3)c2C2CCN(C(=O)OC(C)(C)C)CC2)cc1` gave LMNA splice mod inactive.
Screening COc1cccc(C(=O)Nc2ccc(C3CC3(Cl)Cl)cc2)c1 (stereo not drawn) returned LMNA splice mod inconclusive and ALDH1A1 inh 11µM.
`COc1ccc(CNC(=O)C2(c3cccs3)CCOCC2)cc1` gave LMNA splice mod inactive.
For CCCCn1nnnc1SCC(=O)Nc1ccc2c(c1)OCCO2 the results were HPGD block inactive, PNC inhibitor inactive, 12-hLO inh inactive, LMNA splice mod inactive and ALDH1A1 inh 4.5µM.
For CC(=O)N1CC2(CC2)CC1c1ccccc1 (stereo not drawn) the results were HPGD block inactive, 12-hLO inh inactive and ALDH1A1 inh inactive.
Screening O=C(O)C1CSC2c3ccccc3C(=O)N12 (stereo not drawn) returned HPGD block inconclusive, PNC inhibitor inconclusive, 12-hLO inh inactive, LMNA splice mod inactive and ALDH1A1 inh 7.5µM.
For COC(=O)[C@H]1CC2(CC=C(C)C)C(=O)[C@@](CC=C(C)C)(C(=O)C(C(=O)c3ccccc3)=C2OC)C1(C)C (tested in a mixture with another compound) the results were HPGD block inactive, 12-hLO inh inactive and ALDH1A1 inh inconclusive.
For Cn1cccc1Cc1nnc(SCC(=O)N2CCN(c3ccccc3)CC2)n1-c1ccc(F)cc1 the results were HPGD block inactive, PNC inhibitor inactive, 12-hLO inh inactive, LMNA splice mod inactive and ALDH1A1 inh 14µM.
`O=C(c1ccc(Cc2nc3ccccc3[nH]2)cc1)N1CCOCC1` gave HPGD block inactive, 12-hLO inh inactive and ALDH1A1 inh inactive.
`O=C(Nc1ccc2nn(-c3ccccc3)nc2c1)c1ccco1` gave HPGD block inconclusive, PNC inhibitor -100, 12-hLO inh inactive, LMNA splice mod inactive and ALDH1A1 inh inactive.
Cc1sc(NC(=O)c2ccccc2)c(C(=O)NC(C)C)c1C was read as HPGD block inconclusive, PNC inhibitor inactive, 12-hLO inh inactive, LMNA splice mod inactive and ALDH1A1 inh inconclusive.
Screening NC(=O)NCCS[C@H]1CCCC[C@@H]1O returned HPGD block inactive, 12-hLO inh inactive[11.4 µM] and ALDH1A1 inh inactive[13.5 µM].
Screening CCn1c(COc2ccccc2C)nnc1SCC(=O)N1CCN(c2ccccc2)CC1 returned HPGD block inactive, PNC inhibitor inconclusive, 12-hLO inh inactive, LMNA splice mod inconclusive and ALDH1A1 inh inactive.
For O=C1NC(=S)SC1=C1CCCC1 the results were HPGD block 35µM, PNC inhibitor inactive, 12-hLO inh inactive, LMNA splice mod inactive and ALDH1A1 inh inconclusive.
